In PubChem BioAssay (NCATS) one finds max response, outcome and Potency data, which are given here for 24 compounds.

One assay relates to CRL-7250. Nature of the assay: Cytotoxic Profiling of Annotated Libraries Using Quantitative High-Throughput Screening (AID 1296008). Further: nearly all actives have a fitted effect of over 60% in size. The settings on record: Five cell lines viability, CellTiter-Glo ATP luminescence, 48-72 h; max response: hits give low values. The procedure, abridged: (§1)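 Cytotoxicity was measured as CellTiter-Glo ATP luminescence, read after 10 min at room temperature. Compound treatment of the cells lasted 48 or 72 hr at 37 degrees Celsius in a qHTS format.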

For a further assay, the system named is HEK293. The assay is described as above. The settings on record: Five cell lines viability, CellTiter-Glo ATP luminescence, 48-72 h; max response: hits give low values. The procedure, abridged:
as §1

Records with an inconclusive call do not appear. A number with no mark means an inactive call. The source made the active and inactive calls. The call rests on the fitted dose curve; in most records, active means well fitted inhibition curve with a large enough effect; inconclusive means small, poorly fitted or top-dose-only effect; inactive means flat fitted curve, though single readings scatter. Where a SMILES comes first, the peptide text is derived from it. [ ]: non-standard residue; d: D form. ξ: configuration not given here. ξLac(3-iPr) = CC(C)CC(O)C(=O)O; NMeV = CN[CH](C(=O)O)C(C)C; βAla = NCCC(=O)O
On the % scale 0 is the no-effect control and ±100 the full control effect; potency means the concentration at half of the fitted maximal effect.

For the compound `COC(=O)c1ccnc(-c2cc(C(=O)NCCc3ccccc3)ccn2)c1`, the max response in the assay with CRL-7250 was -12.7%; in the assay on HEK293 it was -3.61%.

In the case of `CCO[C@@H]1OC(=O)C[C@@H]1NC(=O)[C@@H]1CCCN1C(=O)[C@@H](NC(=O)c1ccc(N)c(Cl)c1)C(C)(C)C`, the results for the max response in the assay on CRL-7250 and in the assay with HEK293 were 1.63% and 1.39%, respectively.

Regarding `COC(=O)C[C@H]1[C@]2(C)C3=C(C)[C@H](c4ccoc4)C[C@H]3O[C@@H]2[C@H](OC(C)=O)C2[C@](C)(C(=O)OC)C=CC(=O)[C@@]21C` (stereo partly drawn), the values for the max response in the assay with CRL-7250 and with HEK293 were 0.289% and -6.04%, respectively.

For the compound `CC1OC(OCC2OC(OC3CCC4(C)C(CCC5(C)C4CC=C4C6CC(C)(C)CCC6(C(=O)OC6OC(CO)C(O)C(O)C6O)CCC45C)C3(C)CO)C(O)C(O)C2O)C(O)C(O)C1O` (stereo not drawn), the max response was -3.44% in the assay on CRL-7250 and -5.12% in the assay on HEK293.

On to `O=C(OCC1=CC(O)C2C=CO[C@@H](O[C@@H]3O[C@H](CO)[C@@H](O)[C@H](O)[C@H]3O)C12)c1ccccc1` (stereo partly drawn), for which the results for the max response with CRL-7250 and in the assay on HEK293 were -3.02% and -4.16%, respectively.

As to `CCC(C(=O)O)c1ccc(N2Cc3ccccc3C2=O)cc1` (stereo not drawn), the max response with CRL-7250 is -5.22%; in the assay on HEK293, -2.44%.

On to `C[C@@H]1CC[C@]2(C(=O)O[C@@H]3O[C@H](CO)[C@@H](O)[C@H](O)[C@H]3O)CC[C@]3(C)C(=CCC4[C@@]5(C)C[C@@H](O)[C@H](O)[C@@](C)(C(=O)O[C@H]6[C@H](O)C[C@@]7(C)C(CC[C@]8(C)C7CC=C7[C@H]9[C@](C(=O)O[C@@H]%10O[C@H](CO)[C@@H](O)[C@H](O)[C@H]%10O)(CC[C@@H](C)[C@@]9(C)O)CC[C@]78C)[C@@]6(CO)C(=O)O)C5CC[C@]43C)[C@@H]2[C@]1(C)O` (stereo partly drawn), for which the outcome in the assay with CRL-7250 was inactive. The max response in the assay with HEK293 was -9.28%.

Regarding `COC(=O)C1=CO[C@@H](O[C@@H]2O[C@H](CO)[C@@H](O)[C@H](O)[C@H]2O)[C@@H]2C(CO)=CC[C@]12O`, the max response in the assay with CRL-7250 was -2.05%. Moreover, the compound was called inactive with HEK293.

In the case of `C=C1C(=O)O[C@H]2[C@H]1CC/C(C)=C/CC[C@@]1(C)O[C@@H]21`, the max response in the assay with CRL-7250 was -15.8%; in the assay on HEK293, -18.1%.

In the case of `CC1CCCCN1S(=O)(=O)c1ccc(N2CCCC2=O)cc1` (stereo not drawn), the max response in the assay with CRL-7250 was -8.63%. Besides, the compound was called inactive with HEK293.

For the compound `O=C1NC2CCc3nc4ccccc4c(=O)n3C2=Nc2ccccc21` (stereo not drawn), the max response with CRL-7250 is 2.4%; in the assay with HEK293, -3.35%.

Turning to `COC(=O)C1(C)CCC2(C(=O)O)CCC3(C)C(=CCC4C5(C)CC(O)C(OC6OCC(O)C(O)C6O)C(C)(CO)C5CCC43C)C2C1` (stereo not drawn), the max response is 3.48% in the assay on CRL-7250 and 0.887% in the assay on HEK293.

Regarding `C=C1C(=O)OC2C1CCC(=C)C1CC(OC(C)=O)C(=C)C12` (stereo not drawn), the values for the Potency in the assay with CRL-7250 and with HEK293 were 18.4 µM (active) and 11.6 µM (active), respectively.

Take `CN1CCN(C2CCC(n3cc(-c4ccc(Oc5ccccc5)cc4)c4c(N)ncnc43)CC2)CC1` (stereo not drawn): the Potency in the assay with CRL-7250 was 5.8 µM (active); in the assay on HEK293 it was 18.4 µM (active).

Turning to `CC(C)CC1OC(=O)C2CCCN2C(=O)CCNC(=O)C(Cc2ccccc2)NC(=O)C(C(C)C)N(C)C(=O)C(C(C)C)N(C)C1=O` (stereo not drawn) (cyclo([ξLac(3-iPr)][NMeV][NMeV]F[βAla]P); configuration not given here), the max response with CRL-7250 was 2.18%; with HEK293, 4%.

Take `CC1=C2C3OC(=O)C(C)C3(O)CCC2(C)CCC1O` (stereo not drawn): the max response with CRL-7250 is -5.4%; in the assay with HEK293 it was -8.27%.

As for `O=C(O)CC(=O)OC[C@H]1O[C@@H](Oc2ccc3c(c2)OC[C@H]2c4cc5c(cc4O[C@@H]32)OCO5)[C@H](O)[C@@H](O)[C@@H]1O`, in the assay on CRL-7250, the max response was -24.1%. Moreover, the compound was classed as inactive in the assay on HEK293.

In the case of `COc1ccc2cc(C(C)C(=O)Oc3ccc(C(N)=S)cc3)ccc2c1` (stereo not drawn), the outcome with CRL-7250 was inactive. Also, the max response in the assay on HEK293 is -0.854%.

`C=CC1(C)CC(OC(=O)/C(C)=C\COC(C)=O)C(C(=C)C(=O)O)C(O)C1C(=C)CO` (stereo not drawn): the result in the assay with CRL-7250 was inactive. Also, the max response in the assay on HEK293 was -0.348%.

For `CC(C)S(=O)(=O)N[C@H]1CCOC[C@@H]1c1ccc(-c2ccc(C#N)s2)cc1`, the compound was classed as inactive in the assay with CRL-7250. For the same compound, in the assay with HEK293, the max response was -111%.

As for `c1ccc(N2CCN(CCc3nn[nH]n3)CC2)cc1`, the max response with CRL-7250 is 4.82%; with HEK293, -5.85%.

`CC1=C(CCC(C)O[C@@H]2O[C@H](CO)[C@@H](O)[C@H](O)[C@H]2O)C(C)(C)CCC1=O` (stereo partly drawn): the max response was -22.3% in the assay with CRL-7250 and 4.11% with HEK293.

With `C=C1CN(Cc2ccc(C(=O)Nc3ccccc3N)cc2)C(=O)c2ccccc21`, the values for the Potency in the assay on CRL-7250 and in the assay with HEK293 were 2.06 µM (active) and 1.46 µM (active), respectively.

Consider `C=C1C(OC2OCC(O)C(O)C2O)CC2C(C)(C)C(O)CCC2(C)C1CC/C(C)=C\CO` (stereo not drawn), for which the max response is -6.07% with CRL-7250 and -24.4% in the assay on HEK293.
